# Laboratory results from PubChem BioAssay.
# Values joined by “and” are separate entries in the source; they are usually repeats but may differ in a detail not shown here. Equal entries are not always repeated. Records with an inconclusive call do not appear. For part of these data: Entries with a potency or affinity are not part of this list. Active and inactive are the calls of the source. Unless noted, no rule for the calls is given here.
# Experiments:
# [1] = blockers of polyQ-driven CASP3 activation – cell-based (AID 1583); conditions: polyglutamine-induced caspase-3 activation, cell assay; stronger effect = higher value;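 tested at 10 µM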
# [2] = yeast 75Q aggregation reduction – 75Q-TubU reporter (AID 1593); conditions: Yeast 75Q polyglutamine aggregation reporter
# [3] = restoration of touch response, mutant HTT neurons – whole organism, C. elegans mechanosensory neurons, N-terminal huntingtin (AID 1599); conditions: C. elegans polyQ-huntingtin mechanosensory neurons, stronger effect = higher value
# [4] = blockers of cytochrome c efflux from mitochondria – biochemical, purified mitochondria (AID 1603); conditions: stronger effect = lower value;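 also: mouse liver mitochondria challenged with calcium chloride; signal normalized to the plate average as 100%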
# [5] = polyglutamine aggregate formation blockers (AID 1604); conditions: polyglutamine-induced protein aggregation inhibition assay; stronger effect = higher value; tested at 2.5 µM
# [6] = glutamate transport activators, MN-1 cells, MN-1 cell line (AID 1612); conditions: MN-1 motor neuron cells, stronger effect = higher value;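 also: tested at 1 µM final; 0% = mean of DMSO vehicle wells on each plate; positive means more glutamate uptake than control and negative means less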
# [7] = GFP-Q80 aggregate reduction, neuronal-like cells, cell-based, NGF-treated PC12, GFPQ80 (AID 1614); conditions: PC12 NGF-treated GFP-polyQ80 inclusion reduction;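 also: lower means fewer inclusions and 0 means no inclusions at all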
# [8] = 75Q-TubH aggregate inhibition, S. cerevisiae, yeast (AID 1616); conditions: S. cerevisiae 75Q-TubH polyglutamine aggregation suppression; stronger effect = higher value
# [9] = P. berghei load reduction in hepatocytes – cell-based, HepG2, luciferase luminescence, HepG2 viability, primary screen (AID 624349; in the data active = parasite load remaining mostly below about 12%, no sharp cut-off; inactive = mostly above about 10%;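 also: 100% = mean of DMSO negative control wells on the same plate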); conditions: P. berghei liver stage in HepG2, luciferase luminescence, concentration not given here; parasite load remaining: stronger effect = lower value; viability: measured here: HepG2 viability without parasites
# [10] = EMT-state selective cytotoxicity in co-culture – imaging, PC-3E GFP, TEM4-18 mCherry, primary screen (AID 1345086;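 active = compounds killing one labelled cell type while sparing the other, by normalised counts and ratio limits, not self-fluorescent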;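 also: cells exposed to compound for 72 h before imaging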;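 as to red/green cell ratio (normalised): normalised mesenchymal count divided by normalised epithelial count so high means epithelial killing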); conditions: PC-3E GFP / TEM4-18 mCherry co-culture, imaging cell counts, at 1 µM
# [11] = viability loss with induced miR-34 in A549 – imaging, A549 dox-inducible miR-34, nuclei and caspase counts, primary screen (AID 1347080;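 active = compounds whose cell count with miR-34 switched on is under 0.7 times the count with it off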); conditions: A549 miR-34 inducible, Hoechst nuclei count, 48 h
# [12] = compounds altering circadian rhythm period length – cell-based, LOPAC library, luminescence reporter (AID 2774); conditions: circadian reporter cells, at 7 µM, actives lie on both sides;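 also: values are relative to mean of DMSO wells on each plate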
# [13] = system: Hepatitis C virus NS3 helicase; assay: blockers of NS3h binding to ssDNA – biochemical, fluorescence polarization, LOPAC1280 library, primary screen (AID 687035; in the data active = inhibition above about 37%); conditions: Purified HCV NS3 helicase, Cy5-dT15 ssDNA binding fluorescence polarization; stronger effect = higher value; concentration not given here
# [14] = compounds altering Cy5-DNA-NS3h complex signal – biochemical, LOPAC1280, artefact control for HCV NS3 helicase inhibitor project (AID 687037); conditions: Cy5-DNA-NS3h complex fluorescence interference counterscreen
# [15] = system: Aerobactin synthetase IucA (Klebsiella pneumoniae); assay: inhibition of K. pneumoniae IucA enzyme – biochemical, Tocris library, absorbance (AID 1345561); conditions: purified IucA enzyme assay, absorbance (OD) read-out; stronger effect = lower value;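 tested at 8 µM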;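 also: 100% = enzyme without compound and 0% = no enzyme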
# [16] = system: Aerobactin synthetase IucA (Klebsiella pneumoniae, hypervirulent); assay: biochemical IucA inhibition screen of LOPAC library by absorbance (AID 1346212); conditions: IucA enzyme assay, absorbance (OD) readout; stronger effect = lower value;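 tested at 8 µM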;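 also: 100% = no compound wells and 0% = no enzyme wells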
# [17] = viability loss in pontine glioma line – cell-based, SU-DIPG-XVII, MIPE5.0, CellTiter-Glo, qHTS, dose response (AID 1347060; cut-off not given, nearly all actives have AC50 up to about 26 µM); conditions: CellTiter-Glo ATP luminescence
# [18] = viability loss in pontine glioma line – cell-based, JHH-DIPG-1, MIPE4.0, CellTiter-Glo, qHTS, dose response (AID 1347062; cut-off not given, nearly all actives have AC50 up to about 27 µM); conditions: JHH-DIPG-1 viability, CellTiter-Glo ATP luminescence
# [19] = viability loss in pontine glioma line – cell-based, SU-DIPG-XIII, MIPE5.0, CellTiter-Glo, qHTS, dose response (AID 1347064; cut-off not given, nearly all actives have AC50 up to about 23 µM); conditions: CellTiter-Glo ATP luminescence
# [20] = viability loss in pontine glioma line – cell-based, SU-DIPG-XXV, MIPE5.0, CellTiter-Glo, qHTS, dose response (AID 1347065; cut-off not given, nearly all actives have AC50 up to about 26 µM;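 also: cells exposed to compound for 48 hours before ATP readout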); conditions: CellTiter-Glo ATP luminescence
# [21] = growth inhibition of DIPG cells – cell-based, MIPE4.0 library, CellTiter-Glo luminescence, qHTS (AID 1347066; cut-off not given, nearly all actives have AC50 up to about 30 µM;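 also: cells exposed to compound for 48 hours before readout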); conditions: SU-DIPG-VI viability, CellTiter-Glo ATP luminescence
# [22] = JHH-DIPG-1 glioma cell viability, MIPE5.0 library, CellTiter-Glo luminescence, qHTS (AID 1347067; cut-off not given, nearly all actives have AC50 up to about 26 µM;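 also: cells exposed to compound for 48 hours before readout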); conditions: JHH-DIPG-1 glioma viability, CellTiter-Glo ATP luminescence
# [23] = growth inhibition of DIPG cells – cell-based, MIPE5.0 library, qHTS (AID 1347068; cut-off not given, nearly all actives have IC50 up to about 30 µM); conditions: SU-DIPG-XXV viability
# [24] = chitosan synthesis blockers in C. neoformans – flow cytometry, Cibacron Brilliant Red staining (AID 1347148); conditions: Cryptococcus neoformans chitosan, stronger effect = lower value; at 10 µM unless noted;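 also: compound exposure lasted three days at 37 degrees C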
# [25] = blockers of cellular phospholipid synthesis – cell-based, LOPAC library, screen 4, primary screen (AID 1347384); conditions: animal cells, phospholipid biosynthesis inhibition screen; at 10 µM
# [26] = galactose survival enhancers in mitochondrial complex I cybrids – cell-based, galactose medium, ATP luminescence, primary screen (AID 1645843;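 active = z-score of at least 1.8 in each of two replicates, scored against plate mean and spread of sample wells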;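 also: positive z means more ATP and so rescue of galactose-driven cybrid death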); conditions: complex I mutant cybrid cells, 72 h, stronger effect = higher value
# [27] = molecular target: ATP-dependent translocase ABCB1 (Homo sapiens) (UniProt P08183); assay: P-glycoprotein substrate transport blockade – cell-based (AID 377; in the data active = fluorescence slope change above about 50%); conditions: MDR1-expressing cells, fluorescent substrate accumulation slope; stronger effect = higher value; concentration not given here
# [28] = compounds altering viability of human ES cells (AID 493140); conditions: human embryonic stem cell survival screen; stronger effect = higher value;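 also: cells exposed to compounds for four days before counting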
# [29] = MELAS cybrid and Rieske KO viability enhancers – cell-based, MELAS cybrids, Rieske KO mouse fibroblasts, CellTiter-Glo, primary screen (AID 1508586;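 active = mean z-score across replicates of 1.96 or higher in either the MELAS or the Rieske mutant cell line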;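 also: z relative to plate mean and SD of compound and empty wells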); conditions: low glucose
# [30] = viability loss in pontine glioma line – cell-based, SU-DIPG-XIII, MIPE4.0, CellTiter-Glo, qHTS, dose response (AID 1347061; cut-off not given, nearly all actives have AC50 up to about 37 µM;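 also: cells exposed to compound for 48 hours before readout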); conditions: CellTiter-Glo ATP luminescence
# [31] = viability loss in pontine glioma line – cell-based, SU-DIPG-IV, MIPE4.0, CellTiter-Glo, qHTS, dose response (AID 1347063; cut-off not given, nearly all actives have AC50 up to about 30 µM;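 also: compound exposure lasted 48 hours before the viability readout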); conditions: CellTiter-Glo ATP luminescence
# [32] = measured here: relative caspase fold change +Dox/-Dox
# [33] = measured here: total cells with miR-34 induction, stronger effect = lower value
# [34] = measured here: total cells without miR-34 induction
# Sequence of ATP-dependent translocase ABCB1 (Homo sapiens) (P08183 whole entry, looked up): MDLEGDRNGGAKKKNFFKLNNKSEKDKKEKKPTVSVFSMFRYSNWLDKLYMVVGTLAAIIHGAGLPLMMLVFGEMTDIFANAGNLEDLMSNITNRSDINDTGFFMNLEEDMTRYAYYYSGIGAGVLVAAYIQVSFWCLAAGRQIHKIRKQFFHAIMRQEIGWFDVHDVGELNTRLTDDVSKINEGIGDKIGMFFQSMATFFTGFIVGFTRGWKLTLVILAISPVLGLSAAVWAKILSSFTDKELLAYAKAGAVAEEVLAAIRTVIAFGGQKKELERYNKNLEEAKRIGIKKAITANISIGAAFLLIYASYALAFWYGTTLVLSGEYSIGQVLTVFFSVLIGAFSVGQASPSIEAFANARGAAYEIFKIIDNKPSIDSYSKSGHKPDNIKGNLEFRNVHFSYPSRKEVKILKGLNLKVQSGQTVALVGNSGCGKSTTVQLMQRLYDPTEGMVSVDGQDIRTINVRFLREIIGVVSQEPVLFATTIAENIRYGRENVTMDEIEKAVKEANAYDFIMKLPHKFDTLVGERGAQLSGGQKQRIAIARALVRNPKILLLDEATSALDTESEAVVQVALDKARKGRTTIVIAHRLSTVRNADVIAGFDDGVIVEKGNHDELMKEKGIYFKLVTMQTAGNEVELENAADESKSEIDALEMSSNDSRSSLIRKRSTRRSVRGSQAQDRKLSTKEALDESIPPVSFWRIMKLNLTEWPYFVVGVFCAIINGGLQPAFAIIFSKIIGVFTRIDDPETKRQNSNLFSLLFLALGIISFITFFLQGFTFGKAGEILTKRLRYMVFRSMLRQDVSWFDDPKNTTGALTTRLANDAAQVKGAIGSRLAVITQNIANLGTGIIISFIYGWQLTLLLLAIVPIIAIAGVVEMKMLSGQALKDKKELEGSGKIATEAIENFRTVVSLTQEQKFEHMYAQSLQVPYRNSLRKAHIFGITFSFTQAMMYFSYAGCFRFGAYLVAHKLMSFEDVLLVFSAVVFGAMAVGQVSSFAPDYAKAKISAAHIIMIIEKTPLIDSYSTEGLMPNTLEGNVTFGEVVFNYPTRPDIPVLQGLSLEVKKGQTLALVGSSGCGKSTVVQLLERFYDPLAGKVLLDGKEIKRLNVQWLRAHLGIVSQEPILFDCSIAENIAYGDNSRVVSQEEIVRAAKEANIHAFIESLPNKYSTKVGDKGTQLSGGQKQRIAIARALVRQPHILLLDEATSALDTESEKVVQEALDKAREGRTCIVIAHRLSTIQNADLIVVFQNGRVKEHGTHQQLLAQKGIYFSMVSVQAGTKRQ
smiles,measurement,setting,value
O=C1CN=C(c2ccccc2Cl)c2cc([N+](=O)[O-])ccc2N1,inhibition,[1],12.9%
same,score,[2],0.89
same,rescue above control,[3],-2.29
same,cytochrome c release ratio,[4],0.98
same,inhibition of aggregation,[5],52.4%
same,glutamate uptake change,[6],-25.1%
same,inclusion score,[7],2
same,aggregation suppression score,[8],0.77
same,parasite load remaining,[9],52.7% (inactive)
same,viability,[9],99.8%
same,red/green cell ratio (normalised),[10]; actives lie on both sides,1.15 (inactive)
same,normalised cell number,[10]; measured here: epithelial PC-3E GFP cell survival,0.93
same,normalised cell number,[10]; measured here: mesenchymal TEM4-18 mCherry cell survival,1.07
same,fold change,[11]; stronger effect = lower value,0.845 (inactive)
same,fold change,[11]; [32],3.3
same,cell count,[11]; [33],10900
same,cell count,[11]; [34],12900
COC(=O)[C@@H](N)CCCN=C(N)N[N+](=O)[O-],period change,[12],-0.07 h (inactive)
same,inhibition,[13],-2% (inactive)
same,fluorescence ratio (interference),[14],1 (inactive)
same,remaining activity,[15],81.5% (inactive)
same,remaining activity,[16],117% (inactive)
same,outcome,[17],inactive
same,outcome,[18],inactive
same,outcome,[19],inactive
same,outcome,[20],inactive
same,outcome,[21],inactive
same,outcome,[22],inactive
same,outcome,[23],inactive
same,fold change,[11]; stronger effect = lower value,1.06 (inactive) and 1.11 (inactive) and 0.952 (inactive)
same,fold change,[11]; [32],1.8 and 0.812 and 0.955
same,cell count,[11]; [33],11200 and 5930 and 8740
same,cell count,[11]; [34],10600 and 5320 and 9180
same,fold fluorescence,[24],4.22 [at 214.4 µM] (inactive)
same,outcome,[25],inactive
same,z-score,[26],0.23 (inactive) and 0.29 (inactive)
C[C@]12N[C@H](Cc3ccccc31)c1ccccc12,fluorescence slope change,[27],55.9% (active)
same,period change,[12],0.055 h (inactive)
same,survival,[28],15.6 (inactive)
same,parasite load remaining,[9],44.8% (inactive) and 97.8% (inactive)
same,viability,[9],70.4% and 87.5%
same,inhibition,[13],-1% (inactive)
same,fluorescence ratio (interference),[14],1 (inactive)
same,remaining activity,[15],117% (inactive)
same,remaining activity,[16],89.7% (inactive)
same,fold change,[11]; stronger effect = lower value,1.14 (inactive) and 0.978 (inactive) and 0.959 (inactive)
same,fold change,[11]; [32],0.783 and 1.01 and 0.875
same,cell count,[11]; [33],10200 and 8980 and 9270
same,cell count,[11]; [34],8990 and 9190 and 9660
same,outcome,[25],inactive
same,z-score,"[29]; MELAS cybrid survival, CellTiter-Glo 48 h, stronger effect = higher value",0.143 (inactive)
same,z-score,"[29]; Rieske KO mouse fibroblast survival, CellTiter-Glo 72 h",0.47
same,z-score,[26],-0.205 (inactive) and 0.805 (inactive)
O=C(Cc1ccc(Cl)c(Cl)c1)N1CCCCC1CN1CCCC1 (stereo not drawn),period change,[12],-0.135 h (inactive)
same,inhibition,[13],-2% (inactive)
same,fluorescence ratio (interference),[14],0.9 (inactive)
same,remaining activity,[15],106% (inactive)
same,remaining activity,[16],90.2% (inactive)
same,fold change,[11]; stronger effect = lower value,1.01 (inactive) and 0.956 (inactive)
same,fold change,[11]; [32],1.27 and 0.734
same,cell count,[11]; [33],9780 and 8020
same,cell count,[11]; [34],9720 and 8380
same,outcome,[25],inactive
same,z-score,[26],0.175 (inactive) and -0.475 (inactive)
Oc1ccc2c3c1O[C@H]1c4[nH]c5c(c4C[C@@]4(O)[C@@H](C2)N(CC2CC2)CC[C@]314)C[C@@]1(O)[C@H]2Cc3ccc(O)c4c3[C@@]1(CCN2CC1CC1)[C@H]5O4,period change,[12],-0.025 h (inactive)
same,inhibition,[13],-2% (inactive)
same,fluorescence ratio (interference),[14],1 (inactive)
same,remaining activity,[15],103% (inactive)
same,remaining activity,[16],120% (inactive)
same,outcome,[30],inactive
same,outcome,[18],inactive
same,outcome,[31],inactive
same,outcome,[21],inactive
same,fold change,[11]; stronger effect = lower value,1.09 (inactive) and 0.956 (inactive)
same,fold change,[11]; [32],1.04 and 0.836
same,cell count,[11]; [33],10400 and 9420
same,cell count,[11]; [34],9540 and 9850
same,z-score,[26],0.855 (inactive) and 1.22 (inactive)
